Rows were chosen to be rich in hits. Some 2.7% of all compounds tested hit in one or more screens of this group.
CFTR F508del cor = F508del CFTR correction, initial screen, CFBE line, single point; CFBE cells, YFP halide quenching; stimulated with forskolin plus potentiator P3; % fluorescence drop versus neutral controls; activity (quench increase), % at 7.58 µM; 350,000 tested, 0.36% active;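 active = mean added fluorescence quench of at least 8% versus neutral control, with both replicates also reaching 8%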;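 also: cells transiently co-express mutant CFTR-F508del with the halide-sensitive YFP; corrector assay measuring rescue of mutant channel to the surface after 24 h compound exposure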
SKN-1 inh = suppressors of acrylamide-induced Pgst-4::GFP reporter in worms, primary screen, SKN-1 inhibitor project, whole organism, uHTS, GFP/RFP fluorescence ratio, strain VP596; 360,000 tested, 0.49% active; inhibition, % at 21.8 µM; C. elegans VP596 Pgst-4::GFP/RFP ratio, 24 h;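 active = interference check ratio from 0.5 to 1.5 plus GFP to RFP signal ratio inhibition reaching or exceeding a fixed threshold, cut at about 30% in these data, passing the limit was not always enough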
MPTP inh = mitochondrial permeability transition pore inhibitors, primary screen, biochemical, isolated mouse mitochondria, absorbance | 360,000 tested, 1.4% active | inhibition, % at 10 µM | Ca2+ swelling absorbance, 30 min;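 active = inhibition of 50% or more, scaled per plate between neutral and stimulator controls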
ATG4B inhibitor = ATG4B protease inhibitors, primary screen, biochemical, fluorescence, uHTS. 340,000 tested, 0.51% active. ATG4B cleavage of LC3-PLA2, NBD-HPC fluorescence, 1 h. AID 504462, 2011. inhibition, % at 8.33 µM. Cysteine protease ATG4B (Homo sapiens), Q9Y4P1; in the data active = inhibition above about 40%
NRP1-CendR mod = modulators of CendR peptide binding to NRP-1, primary screen, biochemical, fluorescence polarization, uHTS; Neuropilin-1 (Homo sapiens), O14786; FAM-RPARPAR peptide binding to NRP-1; inhibition, % at 25 µM; 360,000 tested, 0.85% active; AID 602438, 2012;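 active = inhibition or corrected inhibition above about 18%, plus a signal ratio from 0.5 to 1.5, limit read from the data, passing the limit was not always enough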
Target sequence (O14786 whole entry, looked up): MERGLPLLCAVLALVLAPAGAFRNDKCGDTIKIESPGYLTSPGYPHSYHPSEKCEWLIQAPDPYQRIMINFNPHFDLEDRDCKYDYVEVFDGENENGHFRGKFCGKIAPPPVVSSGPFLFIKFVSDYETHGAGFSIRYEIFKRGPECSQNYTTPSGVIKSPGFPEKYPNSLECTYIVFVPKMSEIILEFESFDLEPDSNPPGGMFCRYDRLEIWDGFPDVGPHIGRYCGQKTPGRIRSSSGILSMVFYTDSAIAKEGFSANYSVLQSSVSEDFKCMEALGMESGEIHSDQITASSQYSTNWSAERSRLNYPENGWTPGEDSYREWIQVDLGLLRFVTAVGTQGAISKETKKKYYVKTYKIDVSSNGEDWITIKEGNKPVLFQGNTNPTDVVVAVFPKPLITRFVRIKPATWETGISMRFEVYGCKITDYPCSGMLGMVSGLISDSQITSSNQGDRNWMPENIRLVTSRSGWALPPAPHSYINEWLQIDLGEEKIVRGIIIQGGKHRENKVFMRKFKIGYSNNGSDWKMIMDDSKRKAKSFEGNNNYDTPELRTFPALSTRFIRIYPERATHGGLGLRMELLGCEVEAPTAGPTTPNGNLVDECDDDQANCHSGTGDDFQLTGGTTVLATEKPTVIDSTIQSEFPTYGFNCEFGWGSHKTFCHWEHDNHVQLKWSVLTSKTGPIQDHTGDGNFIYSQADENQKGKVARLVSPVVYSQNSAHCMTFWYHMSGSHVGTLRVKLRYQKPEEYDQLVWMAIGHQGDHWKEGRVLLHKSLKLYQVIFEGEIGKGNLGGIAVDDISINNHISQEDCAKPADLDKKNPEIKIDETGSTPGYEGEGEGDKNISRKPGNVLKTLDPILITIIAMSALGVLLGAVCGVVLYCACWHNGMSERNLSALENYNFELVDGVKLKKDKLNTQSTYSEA
A number is an active result; - = inactive; . = no result shown.

SMILES | CFTR F508del cor | SKN-1 inh | MPTP inh | ATG4B inhibitor | NRP1-CendR mod
O=C1COc2ccc(-c3csc(=Nc4ccc(OC(F)F)cc4)n3CC3CCCO3)cc2N1 (stereo not drawn) | . | - | - | - | -
COCC(=O)Nc1ccc2c(c1)OC[C@H](C)N(C(=O)C1CCCC1)C[C@H](C)[C@@H](OC)CN(C)C2=O | - | . | . | . | .
FC(F)(F)c1nc(-c2ccncc2)ncc1-c1nnnn1-c1ccccc1 | . | - | - | - | -
COc1ccc(CN2CCN(C(=O)c3ccc(S(=O)(=O)NCc4ccco4)cc3)CC2)cc1F | - | - | - | - | 30
Cc1ccc(S(=O)(=O)Nc2ccc3c(c2)C(=O)N([C@@H](C)CO)C[C@@H](C)[C@H](CN(C)Cc2ccc(C(=O)O)cc2)OCCCC[C@@H](C)O3)cc1 | - | . | . | . | .
C[C@H]1CN([C@@H](C)CO)C(=O)c2cccc(NC(=O)C3CCCCC3)c2O[C@@H]1CN(C)Cc1ccncc1 | - | . | . | . | .
C[C@@H]1CN([C@H](C)CO)C(=O)c2cccc(NS(=O)(=O)c3cccs3)c2O[C@@H]1CN(C)C(=O)Nc1ccc(C(F)(F)F)cc1 | - | . | . | . | .
COC(=O)c1cccc(Nc2ncnc3ccc(C)cc23)c1 | - | - | - | - | -
COc1ccc2c3c([nH]c2c1)[C@@H](CO)N(C(C)=O)CC31CN(C(=O)Nc2ccc(F)cc2F)C1 | - | . | . | . | .
COc1ccc(NC(=O)Nc2ccc3c(c2)C(=O)N([C@H](C)CO)C[C@@H](C)[C@H](CN(C)Cc2ccc(C(F)(F)F)cc2)OCCCC[C@H](C)O3)cc1 | 14.2 | . | . | . | .
CN(C)CCn1c2ccccc2c2nc3ccc([N+](=O)[O-])cc3cc21 | 13 | - | - | - | -
CS(=O)(=O)Nc1ccc2c(c1)[C@@H]1C[C@H](CC(=O)NCCN3CCCCC3)O[C@H](CO)[C@@H]1O2 | - | . | . | . | .
CN1C(=O)c2oc3ccccc3c(=O)c2C1c1ccccn1 (stereo not drawn) | . | - | - | - | 33
C=C1C[C@@]23CCC4[C@@](C)(CCC[C@@]4(C)C(=O)O)C2CC[C@]1(O)C3 (stereo partly drawn) | - | - | - | - | 31.8
CCCC(=O)N(CCN1CCOCC1)c1nc2c(OCC)cccc2s1 | . | 39.8 | - | - | -
CN(C(=O)COC(=O)c1ccccc1SCC(=O)N1CCCC1)C1CCS(=O)(=O)C1 (stereo not drawn) | - | - | - | - | 20
Cc1cc2c(s1)Nc1ccccc1N=C2N1CCN(C)CC1 | 9.4 | - | - | - | -
C[C@@H]1CN([C@@H](C)CO)C(=O)c2cc(-c3cccc(F)c3)cnc2O[C@@H]1CN(C)Cc1cccc(F)c1 | - | . | . | . | .
O=[N+]([O-])c1ccc2nn(Cc3ccccc3)cc2c1 | - | - | - | - | -
CC(=O)c1ccc(-n2nncc2-c2ccc([N+](=O)[O-])cc2)cc1 | - | 58.6 | - | - | -
COc1ccc(/C(C)=N/NC(=O)CNC(=O)/C=C\c2ccccc2OC)c(OC)c1 | - | 37 | - | - | -
CC(C)C(Nc1ccc(S(=O)(=O)N2CCOCC2)cc1[N+](=O)[O-])C(=O)O (stereo not drawn) | - | - | - | - | 28
Cc1cccc(OCCn2c(-c3ccco3)nc3ccccc32)c1 | . | - | - | - | 27.9
CCCC(=O)Nc1ccc2c(c1)OC[C@H](C)N(C(=O)c1cnccn1)C[C@@H](C)[C@@H](OC)CN(C)C2=O | - | . | . | . | .
COc1ccc(-c2cnc3c(NC=O)cc(-c4ccc(F)cc4)cn23)cc1OC | - | - | - | . | -
C[C@@H]1CCCCO[C@@H](CN(C)C(=O)Nc2cccc3ccccc23)[C@H](C)CN([C@H](C)CO)C(=O)c2cc(NC(=O)c3ccccc3)ccc2O1 | - | . | . | . | .
CC(C)(C)c1ccc(S(=O)(=O)N2CCCCC2)cc1 | . | - | - | - | -
C=C(C)Cc1c(C)c(C#N)c2[nH]c3ccccc3n2c1=O | - | - | - | - | -

Bioassay records from PubChem BioAssay.
